High-throughput results from PubChem.
Most compounds without a hit are left out; they make up all but 19% or so of the library.
HT1080-NT tox: kills 2HG-producing HT-1080-NT fibrosarcoma cells | 1.6% of 360,000 active | Potency, µM (highest dose often 46.1 µM), for the others: top-dose activity, negative = less viability, usual class: cytotoxic | AID 686970 | HT-1080-NT fibrosarcoma viability, CellTiter-Glo ATP luminescence, 48 h;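 further: NT is the 2HG producing partner of a matched IDH1 knockdown line; potency means the concentration at half of the fitted maximal effect; 0% = DMSO-treated cells and -100% = media-only wells without cells; nearly all actives have a fitted effect of over 55% in size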
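Compounds were tested in concentration-response format on HT-1080-NT cells for 48 hours at 37 degrees C. Cell viability came from CellTiter-Glo luminescence; curves were classified by r2, response magnitude and activity.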
IL-1B inflam inh: inhibitors of inflammasome signaling (IL-1 beta secretion); THP-1 LPS/ATP IL-1B secretion, AlphaLISA, 16 h; active compounds read low; activity change, % at 57.5 µM; 4.7% of 360,000 active; AID 743279; in the data active means activity change below about -50%; inconclusive means mostly about -30% to -49%
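Secreted IL-1B measured by AlphaLISA bead assay after 16 h compound exposure of THP-1 cells; compounds (final up to 57.5 uM) added 1 h before LPS (250 ng/mL) and ATP (1.25 mM) stimulation; lower signal means less secretion.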
HT1080 IDH1KD tx: toxicity to HT-1080 IDH1 knockdown cells (counter line); 2% of 360,000 active; Potency, µM (highest dose often 46.1 µM), for the others: at the highest dose activity, negative = toxicity, hits mostly cytotoxic; HT-1080 IDH1 knockdown viability, ATP luminescence, 48 h; AID 686971;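 further: potency means the concentration at half of the fitted maximal effect; 0% = DMSO wells and -100% = cell-free medium wells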
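Using the IDH1-knockdown HT-1080 line run in the same batch and compound series as the NT line, viability after 48 h at 37 °C was determined by CellTiter-Glo luminescence and expressed as % activity.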
uPA generation: inhibitors of cell surface uPA generation; cell surface uPA generation assay, qHTS; 0.31% of 330,000 active; Potency, µM (titrated, usually from 38.3 µM), for inactives: top-dose activity change, negative = inhibition, actives largely listed as inhibitors; AID 540303; active means well fitted inhibition curve with a large enough effect; inconclusive means small, poorly fitted or top-dose-only effect; inactive means no such curve, though single readings can be large or run the other way; tested in mouse RAW 264.7 cells; further: potency means the concentration at half of the fitted maximal effect; nearly all actives have a fitted effect of over 55% in size
TDP1 cell noCPT: qHTS for Inhibitors of human tyrosyl-DNA phosphodiesterase 1 (TDP1): qHTS in cells in absence of CPT. DT40 Tdp1-/- hTDP1 cells, no CPT, ATP luminescence, 48 h. Potency, µM (highest dose often 46.2 µM), inactives show at the top dose activity change, negative = growth inhibition, hits mostly inhibitors. 15% of 420,000 active; further: potency means the concentration at half of the fitted maximal effect; nearly all actives have a fitted effect of over 55% in size
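Compound effects on proliferation are scored in DT40 Tdp1-/-;hTDP1 cells in the absence of CPT. ATP levels (CellTiter-Glo luminescence) are recorded after a ≥48 hr, 37 °C incubation.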
DT40 TDP1 CPT: DT40-hTDP1 cell growth loss with CPT; chicken DT40 Tdp1-/-;hTDP1 cells + 20 nM CPT, ATP luminescence, 48 h; Potency, µM (titrated, usually from 46.2 µM), for inactives: at the top dose activity change, negative = growth inhibition, actives largely listed as inhibitors; 12% of 420,000 active; AID 686979; further: potency means the concentration at half of the fitted maximal effect; nearly all actives have a fitted effect of over 55% in size
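Chicken DT40 Tdp1-/- cells complemented with human TDP1, 400 cells/well, exposed to compounds plus 20 nM camptothecin for at least 48 h at 37 C; viability read as ATP content by CellTiter-Glo luminescence.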
The depositor's hits bear a star; i = inactive; ? = inconclusive; nt = no result shown; [ ] = another dose, or the depositor's remark. Unless noted, the call rests on the fitted dose curve; in most records, active means well fitted curve in the direction sought with a large enough effect; inconclusive means small, poorly fitted or top-dose-only effect, or another doubt; inactive means no such curve, though single readings can be large; an effect the other way counts as inactive or inconclusive. Unless noted, on the % scale 0 is the no-effect control and ±100 the full control effect.

SMILES	HT1080-NT tox	IL-1B inflam inh	HT1080 IDH1KD tx	uPA generation	TDP1 cell noCPT	DT40 TDP1 CPT
COc1ccccc1-n1ncc2c(=O)[nH]c(SCC(=O)Nc3cccc(F)c3)nc21	nt	nt	nt	nt	-24.8%	-5.4%
CC1CCN(C(=O)c2ccc(NC(=O)c3ccccc3)cc2)CC1	21.1%	-5.7	7.4%	-0.8%	3.3%	-11.3%
CCC(O)C1CCN(C(=O)c2cc(COc3ccc4ncccc4c3)on2)CC1 (stereo not given)	?	-10.8	-23.7%	-9.2%	3.66µM*	4.11µM*
CC(C)(CNC(=O)c1cccc(S(=O)(=O)N2CCCCC2)c1)N1CCOCC1	7.4%	7.1	-4.6%	nt	-4.3%	-4.3%
COc1cccc(Nc2nc(C)cc(C)c2C(N)=O)c1	?	-1.1	28.9%	3.9%	-5.4%	-9.2%
CC(C)OC(=O)c1ccc(NC(=O)c2ccco2)cc1	-8.7%	?	-10.9%	1.6%	23.1µM*	18.4µM*
c1ccc(CCCN2CCN(c3ccccc3)CC2)cc1	-0.7%	7.7	3.8%	1.0%	-7.0%	12.8%
Oc1ccc(-c2cnc3c(Nc4cccc(OC(F)(F)C(F)F)c4)nccn23)cc1	?	19.4	?	nt	?	?
Oc1ccc(F)c2cccnc12	?	-70.2*	0.0%	2.1%	14.6µM*	13µM*
Cc1ccc(OCC(O)CN2CCN(CC(O)COc3ccc(C)cc3)CC2)cc1 (stereo not given)	-5.3%	0.0	1.3%	-0.4%	?	-28.7%
CC(=O)Nc1ccc(S(=O)(=O)NCCC(=O)OCc2ccccc2F)cc1	0.9%[9.24 µM]	-26.0	4.1%	-10.4%	-1.4%	-21.5%
O=C(CCCn1c(=O)c2ccccc2n(Cc2ccccc2)c1=O)NCc1ccco1	?	-7.8	?	-10.0%	14.6µM*	11.6µM*
COc1ccccc1CNC(=O)COC(=O)COc1ccccc1Cc1ccccc1	14.5%	-3.2	15.9%	0.7%	?	7.1%
CCOC(=O)NC1(NCc2ccccc2)Oc2ccccc2O1	?	24.5	?	-29.6%	20.6µM*	?
Cc1cccc(C)c1Nc1c(-c2ccc(N3CCOCC3)cc2)nc2ncccn12	0.0%	?	-0.1%	-13.4%	20.6µM*	20.6µM*
C=CCc1cc(/C=C2/NC(=O)NC2=O)cc(OCC)c1O	-17.1%	11.9	-4.5%	5.8%	?	4.0%
c1ccc(C(NCCNC(c2ccccc2)c2ccccc2)c2ccccc2)cc1	-27.3%	-7.5	-19.1%	-8.8%	20.6µM*	?
COc1ccc(C2/C=C\CN(C(=O)OCc3ccccc3)CC(=O)N2Cc2ccc(F)cc2)cc1 (stereo not given)	-23.6%	49.7	?	?	?	?
Cc1ccc(S(=O)(=O)N(CCCO)CC(O)CON=C2c3ccccc3-c3ccccc32)cc1 (stereo not given)	-11.5%	?	-21.7%	-7.5%	16.4µM*	?
O=C(Nc1cccc(F)c1)c1cc(S(=O)(=O)N2CCOCC2)cs1	-19.6%	0.1	-27.7%	-3.1%	?	-2.3%
CCCCCCCCN1C(=O)[C@H](CC(=O)N2CCOCC2)C[C@@]2(C(=O)OCC)CCCC=C12	?	-25.1	?	nt	9.2µM*	11.6µM*
Cc1cccn2c(=O)c(C(=O)NCc3cccc(F)c3)cnc12	nt	nt	nt	nt	?	-2.8%
O=C(NNC(=O)c1cc(-c2ccncc2)nc2ccccc12)Nc1ccc(F)cc1	6.1%	i	11.5%	4.0%	?	?
CCCCN(C)CC(O)Cn1cc(/C=C/C(=O)c2ccc(Br)cc2)c2ccccc21 (stereo not given)	nt	nt	nt	nt	5.17µM*	6.51µM*
COc1cccc(C2=CC(c3ccc(OC)c(OC)c3OC)n3nnnc3N2)c1 (stereo not given)	1.5%	-1.2	1.1%	2.0%	-21.9%	-21.9%
SMILES	HT1080-NT tox	IL-1B inflam inh	HT1080 IDH1KD tx	uPA generation	TDP1 cell noCPT	DT40 TDP1 CPT
COc1ccccc1NC(=O)N(Cc1ccco1)Cc1cc2cccc(C)c2[nH]c1=O	-12.6%	-11.7	-9.4%	-3.4%	29.1µM*	16.4µM*
O=C(NNC(=O)c1cc(-c2ccccc2)nc2ccccc12)Nc1cccc(Cl)c1	18.4µM*	-11.3	?	10.2%	20.6µM*	?
Cc1oc2ccc(O)c(CN3CCCC3)c2c1C(=O)Nc1ccc(C(C)C)cc1	nt	nt	nt	nt	23.1µM*	23.1µM*
CCCCc1nc(NCCNC(=O)c2ccccc2)c(C#N)c2c1CSC(C)(C)C2	?	-22.5	?	5.1%	13µM*	23.1µM*
COc1ccc(-c2csc(NC(=O)COC(=O)C3=COCCO3)n2)cc1	-1.0%	-18.6	-1.7%	-6.1%	-16.0%	3.3%
COc1ccc(C2/C=C\CN(C(=O)C3CC3)CC(=O)N2Cc2ccc(F)cc2)cc1 (stereo not given)	2.6%	13.0	2.2%	1.1%	-18.8%	-2.9%
CCc1nc2ccc(C(=O)Nc3ccc(NC(C)=O)cc3)cn2c1N(C)C(=O)Cc1ccccc1	-7.5%	-9.1	5.5%	nt	?	-20.9%
COc1cccc(C(=O)OCC(=O)NC(C)CCc2ccccc2)c1O (stereo not given)	5.8%	-2.0	-1.1%	-2.8%	-9.8%	5.4%
CCOc1cccc2sc(N(Cc3cccnc3)C(=O)c3ccc(C#N)cc3)nc12	nt	nt	nt	nt	23.1µM*	18.4µM*
CCc1ccc(C(C)(O)C(CN2CCOCC2)c2ccccc2)cc1 (stereo not given)	-4.5%	-3.2	-14.0%	-0.6%	20.6µM*	20.6µM*
COc1cccc(Cn2c(=S)[nH]c3ccc(N4CCOCC4)cc3c2=O)c1	-22.7%	24.0	-22.0%	nt	-10.3%	-14.8%
Cc1ccc(C(=O)N/C(=C\c2ccco2)C(=O)NCc2cccnc2)cc1	15.1%	20.7	19.0%	-5.3%	-23.2%	4.3%
CCC(C)(C)n1nnnc1C(c1ccc(C)cc1)N1CCCC1 (stereo not given)	6.2%	-3.6	0.0%	-3.1%	-26.1%	-6.2%
Cc1cc(-c2ccccc2)nc(Nc2nc3c(C)cccc3c(=O)[nH]2)n1	9.6%	2.9	6.0%	-6.0%	?	?
COC(=O)CN1C(=O)CSc2ccc(S(=O)(=O)Nc3cccc(Br)c3)cc21	nt	nt	nt	nt	?	-20.3%
O=C(CSc1nc2c([nH]c3ccccc32)c(=O)n1-c1ccc(Cl)cc1)NC1CCCCC1	nt	nt	nt	nt	14.6µM*	10.3µM*
Cc1ccc(C)c(S(=O)(=O)/N=C2\C=C(NS(=O)(=O)c3ccccc3)C(=O)c3ccccc32)c1	-8.9%	41.7	-16.4%	1.1%	16.4µM*	16.4µM*
O=C(Nc1ccc2oc(-c3cccc(F)c3)nc2c1)c1ccc2ccccc2c1	nt	nt	nt	nt	-17.9%	-6.1%
O=C(CCSCc1cccc(Cl)c1)NCc1ccccc1Cl	nt	nt	nt	nt	25.9µM*	?
